Assay results taken from a collection of fitness landscapes (doi:10.1126/science.1257360).
Over roughly 140,000 sequences, “enrichment ratio after two sorts for PhoP signalling” has its median near 0; the highest 2% begin near 11. Many of the other results were omitted from the sample, so the highest values are more common in it than they were.

B1: PhoQ; a variant is named by its letters at X, in order, P23837 (parent)
chain: MKKLLRLFFPLSLRVRFLLATAAVVLVLSLAYGMVALIGYSVSFDKTTFRLLRGESNLFYTLAKWENNKLHVELPENIDKQSPTMTLIYDENGQLLWAQRDVPWLMKMIQPDWLKSNGFHEIEADVNDTSLLLSGDHSIQQQLQEVREDDDDAEMTHSVAVNVYPATSRMPKLTIVVVDTIPVELKSSYMVWSWFIYVLSANLLLVIPLLWVAAWWSLRPIEALAKEVRELEEHNRELLNPATTRELTSLVRNLNRLLKSERERYDKYRTTLTDLTHSLKTPLXXLQXXLRSLRSEKMSVSDAEPVMLEQISRISQQIGYYLHRASMRGGTLLSRELHPVAPLLDNLTSALNKVYQRKGVNISLDISPEISFVGEQNDFVEVMGNVLDNACKYCLEFVEISARQTDEHLYIVVEDDGPGIPLSKREVIFDRGQRVDTLRPGQGVGLAVAREITEQYEGKIVAGESMLGGARMEVIFGRQHSAPKDE

Variants of: B1
Experiment: enrichment ratio after two sorts for PhoP signalling (ratio (wild type AVST 3.29)); higher = more functional
Conditions: with PhoP (E. coli)

Row | Variant | enrichment ratio
1 | NDFR | 2.54
2 | FPHA | ≤ 0.25
3 | HDNY | ≤ 0.25
4 | QCKR | ≤ 0.25
5 | LDKY | ≤ 0.25
6 | YWPF | ≤ 0.25
7 | DPVE | ≤ 0.25
8 | NGRY | ≤ 0.25
9 | ACAN | 15.5
10 | ATPN | ≤ 0.25
11 | ACAM | 30.7
12 | ACQN | ≤ 0.25
13 | ACAE | 15.5
14 | KCAE | ≤ 0.25
15 | YTVN | ≤ 0.25
16 | ACRM | ≤ 0.25
17 | ACAK | 0.412
18 | ACAV | 3.32
19 | ATVN | 19.4
20 | ACAT | 0.287
21 | CLIL | ≤ 0.25
22 | RMFK | ≤ 0.25
23 | PFPY | ≤ 0.25
24 | RDQR | ≤ 0.25

Row | Variant | enrichment ratio
25 | IEIS | ≤ 0.25
26 | IVGI | ≤ 0.25
27 | EILP | ≤ 0.25
28 | ACVM | 12.1
29 | ACPM | 0.39
30 | ACNM | ≤ 0.25
31 | PFDF | ≤ 0.25
32 | HKVH | ≤ 0.25
33 | MKVH | ≤ 0.25
34 | AKVI | 5.34
35 | KKVQ | ≤ 0.25
36 | TKVG | 1.43
37 | HKVI | ≤ 0.25
38 | TKVH | 12.3
39 | TKVQ | 11.7
40 | TKVA | 18.4
41 | TKVK | ≤ 0.25
42 | TKVI | 30.1
43 | AKVQ | 2.82
44 | RIDW | ≤ 0.25
45 | SRWP | ≤ 0.25
46 | PCHL | ≤ 0.25
47 | IMSS | ≤ 0.25
48 | RNRM | ≤ 0.25

Row | Variant | enrichment ratio
49 | QWVH | ≤ 0.25
50 | AEDM | ≤ 0.25
51 | YQHC | ≤ 0.25
52 | TKMA | 20.5
53 | HKVV | ≤ 0.25
54 | MKVM | ≤ 0.25
55 | TKVV | 16.7
56 | AKVM | ≤ 0.25
57 | TKVM | 36.7
58 | HKMA | ≤ 0.25
59 | AKVV | 11
60 | MEMA | ≤ 0.25
61 | TEIA | 5.22
62 | RVAC | ≤ 0.25
63 | LPRF | ≤ 0.25
64 | VFWD | ≤ 0.25
65 | DAPE | ≤ 0.25
66 | QDDV | ≤ 0.25
67 | THSH | 12.3
68 | THGH | 13.1
69 | KSGH | ≤ 0.25
70 | TCGH | 23.5
71 | KLGH | ≤ 0.25
72 | HFGH | ≤ 0.25

Row | Variant | enrichment ratio
73 | SHSH | 0.368
74 | NHSH | ≤ 0.25
75 | TLGH | 12.5
76 | VEGH | ≤ 0.25
77 | TLGP | ≤ 0.25
78 | TCGP | 1.63
79 | NPCL | ≤ 0.25
80 | WFFE | ≤ 0.25
81 | IMHM | ≤ 0.25
82 | NGPM | ≤ 0.25
83 | PILN | ≤ 0.25
84 | REPM | ≤ 0.25
85 | FADW | ≤ 0.25
86 | TMGP | ≤ 0.25
87 | TMGH | 15.3
88 | TMTH | 9.92
89 | STKH | ≤ 0.25
90 | MCYL | 13
91 | TTGM | 28.6
92 | YTGM | ≤ 0.25
93 | MLYL | 10.2
94 | MNYL | 12
95 | TTGD | 0.456
96 | MEYL | 3.47

Row | Variant | enrichment ratio
97 | MMGV | ≤ 0.25
98 | MCGV | 13.4
99 | KLYL | ≤ 0.25
100 | MNNL | 0.29
101 | MEGV | ≤ 0.25
102 | DQFA | ≤ 0.25
103 | KQAS | ≤ 0.25
104 | PFKG | ≤ 0.25
105 | NGPW | ≤ 0.25
106 | AAVK | ≤ 0.25
107 | NAHM | ≤ 0.25
108 | MCYI | 27.7
109 | MCWI | 18.3
110 | MCRM | ≤ 0.25
111 | MCYK | ≤ 0.25
112 | KAHM | ≤ 0.25
113 | MCAY | 4.41
114 | MCWM | 16.4
115 | TAHM | 14.1
116 | MCDS | ≤ 0.25
117 | MCVA | ≤ 0.25
118 | MCCK | ≤ 0.25
119 | LMRM | ≤ 0.25
120 | TVRL | 0.897

Row | Variant | enrichment ratio
121 | LALM | 8.02
122 | FHFV | ≤ 0.25
123 | EESR | ≤ 0.25
124 | MKAM | ≤ 0.25
125 | MCAM | 12.2
126 | ICAM | 17.4
127 | FDHM | ≤ 0.25
128 | TGGM | ≤ 0.25
129 | ICGM | ≤ 0.25
130 | MAHM | 14.7
131 | THGM | 12.3
132 | FVHM | ≤ 0.25
133 | ICWM | ≤ 0.25
134 | KCAM | ≤ 0.25
135 | KCGM | ≤ 0.25
136 | GDQT | ≤ 0.25
137 | TWQT | ≤ 0.25
138 | IVCI | ≤ 0.25
139 | TNFL | ≤ 0.25
140 | MLWM | ≤ 0.25
141 | MCDM | ≤ 0.25
142 | MLAM | 15.5
143 | MKAK | ≤ 0.25
144 | MNFL | 14.1

Row | Variant | enrichment ratio
145 | MLNM | ≤ 0.25
146 | MCGM | 12.2
147 | MCAK | 21.4
148 | MCVM | ≤ 0.25
149 | MKFL | 0.755
150 | MAAK | ≤ 0.25
151 | KFHC | ≤ 0.25
152 | RINI | ≤ 0.25
153 | PWSK | ≤ 0.25
154 | EKTT | ≤ 0.25
155 | YVYD | ≤ 0.25
156 | WNEY | ≤ 0.25
157 | VGWQ | 1.18
158 | FPFF | ≤ 0.25
159 | GAHW | ≤ 0.25
160 | GIYF | ≤ 0.25
161 | RKRF | ≤ 0.25
162 | NCYL | ≤ 0.25
163 | TCYL | 16.2
164 | KCYL | ≤ 0.25
165 | MCSQ | 11.6
166 | YTDM | ≤ 0.25
167 | MQSQ | ≤ 0.25
168 | TTDM | 22.8

Row | Variant | enrichment ratio
169 | LSYL | 11.2
170 | ITDM | ≤ 0.25
171 | LTYL | 0.587
172 | KCSQ | ≤ 0.25
173 | LNYL | ≤ 0.25
174 | YSLM | 9.22
175 | KKFE | ≤ 0.25
176 | ELTM | ≤ 0.25
177 | TLNS | 6.81
178 | EHKW | ≤ 0.25
179 | HFHT | ≤ 0.25
180 | QNLL | ≤ 0.25
181 | NWYY | ≤ 0.25
182 | IMGQ | ≤ 0.25
183 | PTPW | ≤ 0.25
184 | TWNY | ≤ 0.25
185 | MDHM | ≤ 0.25
186 | KCHM | ≤ 0.25
187 | MCHM | 16.7
188 | YPGL | ≤ 0.25
189 | SGHF | ≤ 0.25
190 | SGMW | ≤ 0.25
191 | SGGF | 1.06
192 | SGWN | ≤ 0.25

Row | Variant | enrichment ratio
193 | SGMD | ≤ 0.25
194 | SGNL | 0.304
195 | SGCV | 15.2
196 | SGCI | 10.3
197 | SGWV | ≤ 0.25
198 | SGMN | 30.2
199 | SGMF | 13.3
200 | SGMV | 14.3
201 | IRYD | ≤ 0.25
202 | ARIW | ≤ 0.25
203 | QYQP | ≤ 0.25
204 | YDYL | ≤ 0.25
205 | LNRM | ≤ 0.25
206 | SGMI | 25
207 | SGMG | 0.699
208 | SGMS | 6.87
209 | EIPP | ≤ 0.25
210 | FSCC | 1.27
211 | IPCC | ≤ 0.25
212 | SECC | 38
213 | IECC | 11.9
214 | SLCC | 8.22
215 | FCCC | ≤ 0.25
216 | EECC | ≤ 0.25

Row | Variant | enrichment ratio
217 | HPCC | ≤ 0.25
218 | HECC | 7.31
219 | SPCC | ≤ 0.25
220 | TECC | 30
221 | FECC | 22.6
222 | KYGK | ≤ 0.25
223 | RDWY | ≤ 0.25
224 | FLEP | ≤ 0.25
225 | HSIW | ≤ 0.25
226 | NECC | ≤ 0.25
227 | QECC | ≤ 0.25
228 | MECC | 14.4
229 | APCG | ≤ 0.25
230 | HWFW | ≤ 0.25
231 | QDYL | ≤ 0.25
232 | NQQC | ≤ 0.25
233 | NHQC | ≤ 0.25
234 | TKQC | 12.8
235 | TSQC | 14.5
236 | KAQC | ≤ 0.25
237 | NSQC | ≤ 0.25
238 | VVQC | 12.7
239 | SHQC | ≤ 0.25
240 | VYQC | ≤ 0.25

Row | Variant | enrichment ratio
241 | THQC | 13.1
242 | KSQC | ≤ 0.25
243 | VLQC | ≤ 0.25
244 | FREL | ≤ 0.25
245 | PHMW | ≤ 0.25
246 | YKAD | ≤ 0.25
247 | LFMF | ≤ 0.25
248 | WKII | ≤ 0.25
249 | WHFY | ≤ 0.25
250 | WCRI | ≤ 0.25
251 | QRNG | ≤ 0.25
252 | QMWW | ≤ 0.25
253 | QMTH | ≤ 0.25
254 | QMNG | 38.7
255 | QMDH | 15
256 | QMGE | 96.1
257 | QMMI | ≤ 0.25
258 | QMDS | ≤ 0.25
259 | QEGE | ≤ 0.25
260 | QMHF | 13.5
261 | QMGF | 6.84
262 | QMHI | ≤ 0.25
263 | DWSK | ≤ 0.25
264 | GLGH | ≤ 0.25

Row | Variant | enrichment ratio
265 | IMDI | ≤ 0.25
266 | QSMQ | ≤ 0.25
267 | VMGY | ≤ 0.25
268 | NRNH | ≤ 0.25
269 | TNKN | ≤ 0.25
270 | QMWM | ≤ 0.25
271 | QMNF | 36
272 | QMNN | 12.1
273 | QMWQ | ≤ 0.25
274 | QMNI | 9.75
275 | QMNL | 3.36
276 | QMHM | 28.3
277 | QENN | 3.33
278 | QMHQ | 13.4
279 | QRNF | ≤ 0.25
280 | QMPM | ≤ 0.25
281 | QMHP | ≤ 0.25
282 | DYPW | ≤ 0.25
283 | LWVM | ≤ 0.25
284 | GLWV | ≤ 0.25
285 | MEAP | ≤ 0.25
286 | GFED | ≤ 0.25
287 | ATGH | 5.03
288 | EKMA | ≤ 0.25

Row | Variant | enrichment ratio
289 | QMVG | ≤ 0.25
290 | QMTR | ≤ 0.25
291 | QMHG | 13
292 | SEEN | ≤ 0.25
293 | SEQN | 21.6
294 | SENL | ≤ 0.25
295 | SLYM | ≤ 0.25
296 | SEGM | 6.17
297 | SEYM | 19.4
298 | ISAH | ≤ 0.25
299 | GGLK | ≤ 0.25
300 | HLNC | ≤ 0.25
301 | DDAI | ≤ 0.25
302 | QAIL | ≤ 0.25
303 | FAAN | ≤ 0.25
304 | MMLL | 1.58
305 | FFLL | ≤ 0.25
306 | FARL | ≤ 0.25
307 | MALL | 16.2
308 | FALL | 16.3
